Here are results for eight molecules from PubChem BioAssay (NCI).

SMILES strings stand for the structures. The panel holds about 83,000 compounds, 20% with a hit somewhere; the sample as a whole holds those more often.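 Step 1: grow cells in 96-well plates. Step 2: add test compound at a single concentration. Step 3: incubate 48 h. Step 4: record percent growth.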 Values without a mark were called inactive. Active and inactive are the calls of the source. How the source made its calls: active means growth percent below 10; inactive means the rest.

Some test systems named below: NCI-H23 lung; NCI-H226 lung; NCI-H322M lung; HOP-62 NSCLC; NCI-H460 lung; HOP-92 NSCLC; NCI-H522 lung; A549/ATCC NSCLC; 786-0 renal; COLO 205 colon; DU-145 prostate; K-562 leukemia; MALME-3M melanoma; MDA-MB-231 breast; RXF 393 renal; SF-268 CNS; SF-295 CNS; SF-539 CNS; UACC-257 melanoma; M14 melanoma.
Assay in all cases: NCI-60 one-dose screen, 48 h (100 = growth as untreated, 0 = no growth, -100 = all killed)
Common to all, as to settings: 10 µM unless noted

As for `CC(O)(CO)c1ccccc1` (configuration not stated), the growth was 96% in the test with NCI-H23 lung; 99.6% with NCI-H226 lung; 102% with NCI-H322M lung; 96.9% with HOP-62 NSCLC; 105% in the test on NCI-H460 lung; 94.2% in the test with HOP-92 NSCLC. The growth is 105% with NCI-H522 lung; 99.2% in the test on A549/ATCC NSCLC; 99% in the test on 786-0 renal; 103% in the test with COLO 205 colon; 105% in the test on DU-145 prostate; 120% with K-562 leukemia. Further, the growth was 95.3% with MALME-3M melanoma; 97.7% with MDA-MB-231 breast; 109% in the test on RXF 393 renal; 101% in the test with SF-268 CNS; 98.6% with SF-295 CNS; 92.4% with SF-539 CNS. Also, the results for the growth in the test on UACC-257 melanoma and in the test with M14 melanoma were 93.9% and 94.6%, respectively.
For the molecule `CCCCCCCCOc1ccc(/C=N/Nc2cc(C)nc3ccc(Cl)cc23)cc1`, the growth in the test with NCI-H23 lung is 65.2%; in the test on NCI-H226 lung, 87.2%; with NCI-H322M lung it was 42.2%; in the test with HOP-62 NSCLC it was -46.5% (active); with NCI-H460 lung it was -63.4% (active); with HOP-92 NSCLC, 67.3%. In addition, the growth is -56.7% (active) with NCI-H522 lung; -37.3% (active) in the test on A549/ATCC NSCLC; -94% (active) with 786-0 renal; -36.2% (active) in the test on COLO 205 colon; -87.3% (active) with DU-145 prostate; -52.6% (active) in the test with K-562 leukemia. In addition, the growth with MALME-3M melanoma was 91%; with MDA-MB-231 breast, -59.3% (active); with RXF 393 renal, -68.9% (active); with SF-268 CNS, 104%; in the test with SF-295 CNS, -72.8% (active); in the test with SF-539 CNS, -81% (active). Moreover, in the test on UACC-257 melanoma, the growth was 116%.
For the molecule `COc1cccc(-c2nc3occn3c2-c2ccnc(NCCCNS(=O)(=O)c3cccc(F)c3)n2)c1`, the growth in the test on NCI-H23 lung was 89.7%; with NCI-H226 lung, 62.2%; with NCI-H322M lung, 107%; in the test on HOP-62 NSCLC, 108%; in the test with NCI-H460 lung, 82.6%; with HOP-92 NSCLC, 91.9%. Further, the growth was 74.9% in the test on NCI-H522 lung; 97.4% in the test with A549/ATCC NSCLC; 103% in the test with 786-0 renal; 45.5% with COLO 205 colon; 93.8% with DU-145 prostate; 69% with K-562 leukemia. Further, the growth in the test on MALME-3M melanoma is 70.2%; in the test on MDA-MB-231 breast it was 104%; in the test with RXF 393 renal it was 99.2%; in the test with SF-268 CNS, 87%; in the test with SF-295 CNS, 94.8%; in the test with SF-539 CNS, 106%. Also, the figures for the growth in the test with UACC-257 melanoma and with M14 melanoma were 83.8% and 60.9%, respectively.
Take `CCOc1ccc(/C=N/Nc2cc(C)nc3ccc(Cl)cc23)cc1`: the growth with NCI-H23 lung is 78.9%; in the test on NCI-H226 lung, 79.5%; with NCI-H322M lung, 66.9%; in the test with HOP-62 NSCLC, 94.4%; with NCI-H460 lung it was 3.37% (active); with HOP-92 NSCLC, 50.5%. Moreover, the growth in the test with NCI-H522 lung was 58.4%; with A549/ATCC NSCLC it was 59.9%; with 786-0 renal, 33.2%; with COLO 205 colon, 21%; in the test with DU-145 prostate, 44.4%; with K-562 leukemia it was -38.7% (active). Besides, the growth with MALME-3M melanoma is -38.9% (active); in the test with MDA-MB-231 breast, 43%; in the test with RXF 393 renal, 0.829% (active); in the test on SF-268 CNS, 75.2%; with SF-295 CNS it was -64.6% (active); with SF-539 CNS, 83.6%. In addition, the growth in the test with UACC-257 melanoma is 69.5%; in the test with M14 melanoma, -39.6% (active).
As for `C=C(C)[C@@H]1CC[C@]2(C=O)CC[C@]3(C)[C@H](CC[C@@H]4[C@@]5(C)CCCNC(C)(C)[C@@H]5CC[C@]43C)[C@@H]12`, the growth was 78.7% in the test with NCI-H23 lung; 91.7% in the test with NCI-H226 lung; 91.5% with NCI-H322M lung; 94.5% with HOP-62 NSCLC; 16.7% in the test with NCI-H460 lung; 54.5% in the test with HOP-92 NSCLC. Also, the growth in the test on NCI-H522 lung was 84.1%; in the test on A549/ATCC NSCLC, 62.2%; in the test on 786-0 renal, 80.9%; in the test with COLO 205 colon it was -78.8% (active); in the test on DU-145 prostate, 77.6%; with K-562 leukemia, 0.984% (active). Also, the growth in the test on MALME-3M melanoma is 77.7%; with MDA-MB-231 breast, 91.2%; in the test on RXF 393 renal it was 85.9%; in the test on SF-268 CNS, 90.8%; in the test with SF-295 CNS, 105%; with SF-539 CNS, 90.1%. Moreover, in the test with UACC-257 melanoma, the growth is 86.6%.
In the case of `CCSc1ccc2c(c1)N(CCCN1CCN(C)CC1)c1ccccc1S2`, the growth in the test on NCI-H23 lung was 74.2%; in the test on NCI-H226 lung it was 90.5%; in the test with NCI-H322M lung it was 73.1%; with HOP-62 NSCLC, 69.8%; with NCI-H460 lung it was 9.17% (active); in the test on HOP-92 NSCLC, 20.3%. The growth in the test on NCI-H522 lung was 70.3%; in the test with A549/ATCC NSCLC, 53.6%; in the test with 786-0 renal, 43.2%; in the test on COLO 205 colon, -62.1% (active); in the test on DU-145 prostate, 56.3%; in the test with K-562 leukemia, -20.9% (active). The growth in the test with MALME-3M melanoma was -61.6% (active); in the test with MDA-MB-231 breast, 16.5%; in the test with RXF 393 renal, 18.6%; in the test on SF-268 CNS, 55.8%; with SF-295 CNS, 35.4%; in the test on SF-539 CNS, 63.2%. In addition, in the test on UACC-257 melanoma, the growth is -69.8% (active).
In the case of `O=c1[nH]c(=O)[nH]c(=S)[nH]1`, the growth in the test with NCI-H23 lung was 98.5%; in the test with NCI-H226 lung, 97.9%; with NCI-H322M lung, 95.6%; with HOP-62 NSCLC, 102%; in the test on NCI-H460 lung it was 105%; with HOP-92 NSCLC, 101%. In addition, the growth in the test with NCI-H522 lung is 94.6%; in the test with A549/ATCC NSCLC, 99.7%; in the test on 786-0 renal, 102%; in the test with COLO 205 colon, 103%; in the test with DU-145 prostate, 105%; in the test on K-562 leukemia, 105%. Also, the growth in the test on MALME-3M melanoma is 98%; with MDA-MB-231 breast, 102%; with RXF 393 renal it was 107%; with SF-268 CNS, 102%; with SF-295 CNS it was 102%; in the test on SF-539 CNS it was 98.8%. The growth with UACC-257 melanoma is 101%; in the test with M14 melanoma, 100%.
On to `CCCCCCNC(=O)Oc1ccc(/C(=C(/CC)Cc2ccccc2)c2ccc(OCCN(CC)CC)cc2)cc1`, for which the growth with NCI-H23 lung was 88%; with NCI-H226 lung, 89.3%; in the test with NCI-H322M lung, 87.5%; in the test on HOP-62 NSCLC it was 88.8%; with NCI-H460 lung, -41.3% (active); with HOP-92 NSCLC, 42.3%. The growth is 74.5% in the test with NCI-H522 lung; 56.2% with A549/ATCC NSCLC; 63.7% in the test on 786-0 renal; -48.6% (active) in the test with COLO 205 colon; 80.8% in the test on DU-145 prostate; -11.6% (active) in the test with K-562 leukemia. The growth in the test with MALME-3M melanoma was 17.4%; with MDA-MB-231 breast, 67.5%; in the test on RXF 393 renal, 60.2%; in the test on SF-268 CNS it was 76.5%; with SF-295 CNS, 102%; in the test with SF-539 CNS, 86.1%. Besides, the growth is 86% in the test with UACC-257 melanoma and 39.4% with M14 melanoma.
